Assay results from PubChem BioAssay AID686940 (The Scripps Research Institute Molecular Screening Center, 2013).
About 2,600 (0.7%) of roughly 370,000 compounds were called active. Many of the other results were omitted from the sample, so actives are more common in it than they were. Values without a mark were called inactive.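 Rule for the calls: active = inhibition above a per-plate cutoff, mean inhibition of test wells between control levels plus 3 SD (cut at about 38% in these data); inactive = the rest.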

Target: COUP transcription factor 2 (Homo sapiens) (UniProt P24468)
Sequence (P24468 whole entry, looked up): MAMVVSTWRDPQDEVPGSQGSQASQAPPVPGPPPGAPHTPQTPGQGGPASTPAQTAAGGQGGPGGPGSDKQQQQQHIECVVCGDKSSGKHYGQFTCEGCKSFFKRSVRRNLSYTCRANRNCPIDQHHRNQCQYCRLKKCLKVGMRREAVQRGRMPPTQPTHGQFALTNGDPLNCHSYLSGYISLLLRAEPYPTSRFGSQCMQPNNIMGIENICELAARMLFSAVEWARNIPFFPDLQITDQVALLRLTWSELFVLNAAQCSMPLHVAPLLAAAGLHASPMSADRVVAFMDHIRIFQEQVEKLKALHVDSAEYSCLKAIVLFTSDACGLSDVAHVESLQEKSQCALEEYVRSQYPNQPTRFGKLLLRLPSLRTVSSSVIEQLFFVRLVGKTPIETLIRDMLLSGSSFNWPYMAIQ
Assay: COUP-TFII reporter suppression in human cells – cell-based, luciferase reporter, HEK293T, luminescence, primary screen (AID 686940);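 note: cells cotransfected with COUP-TFII expression vector driving the NGFI-A reporter; 0% = median of COUP-TF2 test wells and 100% = reporter-only cells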
Settings: HEK293T NGFI-A luciferase reporter, at 8.6 µM, hits give high values

Structure (SMILES) | inhibition
CC(C)OC(=O)c1sc2nc3c(cc2c1N)C(=O)CCC3 | -22.1%
O=C(Nc1ccc(F)cc1)Nc1nnc([C@H]2C[C@H](O)[C@@H](CO)O2)s1 | -2.93%
COC(=O)[C@H](C(C)C)N(CCCc1cn(Cc2ccccc2)nn1)S(=O)(=O)c1ccc(F)cc1Br | 9.49%
CC(C)N1CCCCC(NC(=O)C(C)(C)C)C1=O (stereo not given) | 0.07%
CC(=O)C1(C(=O)Nc2nccs2)CC(c2ccccc2C(F)(F)F)=NO1 (stereo not given) | -12.3%
COC(=O)C1CN(CC(C)C)CCS(=O)(=O)N1Cc1ccc(C)cc1 (stereo not given) | 0.94%
CN(C(=O)CN1CCN(c2cc(-c3ccc(OCc4ccccc4)cc3)ncn2)CC1)c1ccccc1 | 60.6% (active)
Cc1ccc(F)cc1NC(=O)CSCc1c(C)noc1C | 2.99%
N#Cc1ccc(OC[C@@H](O)CN2CCC(C(O)(c3ccccc3)c3ccccc3)CC2)c(F)c1 | -4.45%
CCCCCCN1CCS(=O)(=O)N(Cc2ccc(C(F)(F)F)cc2)C(C(=O)OC)C1 (stereo not given) | 1.89%
CC(C)OCCCNc1ncnc2c1[nH]c1ccc(F)cc12 | 62.2% (active)
O=S1(=O)c2c(cccc2N2CCSCC2)Oc2ccccc2CN1Cc1cn(Cc2ccc(F)cc2)nn1 | -4.53%
COC(=O)[C@]12C[C@H](CC(=O)NCC34CC5CC(CC(C5)C3)C4)C(=O)N(Cc3ccc(Cl)cc3Cl)C1=C[C@H](COCc1ccccc1)O[C@@H]2C | -8.65%
COC1=C[C@H](C(=O)NCCNC(C)=O)[C@H](C)[C@@H](c2ccccc2)CC1=O | 12%
Cc1nc2ccccc2cc1OCc1ccc(F)cc1 | 41.9% (active)
Cc1cc(C(=O)NC2CCCc3c2cnn3-c2cccc(C)c2C)c(C)o1 (stereo not given) | 44.6% (active)
COC(=O)C1CN(CCc2ccccc2)CCS(=O)(=O)N1Cc1cccc(Cl)c1 (stereo not given) | -5.31%
O=C(CC(O)(C(F)(F)F)C(F)(F)F)Nc1ccc(Cl)c(Cl)c1 | 74.9% (active)
O=C(NC1CCC1)c1ccc(C#Cc2cccc(F)c2)c[n+]1[O-] | 0.7%
O=C(NCCC1=CCCCC1)C1CCN(S(=O)(=O)c2ccc(Cl)s2)CC1 | 8.27%
COc1ccc(NC(=O)C2Cc3c(-c4ccc(Cl)cc4)ccnc3O2)cc1 (stereo not given) | 5.98%
COc1cc(CCC(=O)Nc2ccncc2Cl)cc(OC)c1OC | -12.9%
NC(=O)c1sc2nc3c(c(-c4ccccc4)c2c1N)CCC3 | 57.2% (active)
CCOC(=O)c1csc(NC(=O)Nc2cccc(OC)c2)n1 | -7.28%
C=CCOC/C=C/C#CCN(CC=C)Cc1ccc(OC)cc1OC | -4.38%
